High-throughput results from PubChem BioAssay.
This is a sample that favours compounds with a hit; in the whole collection about 4% have one here.
tim23-1 inh: tim23-1 yeast growth inhibition. inhibition, % at 20 µM. S. cerevisiae tim23-1 growth, BacTiter-Glo luminescence, 24 h. 330,000 compounds, 1.3% hits;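 active = growth inhibition of the mutant yeast at or above 50%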;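 note: temperature-sensitive mutant grown at 25 °C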
tim10-1 inh: inhibits growth of tim10-1 mutant yeast; S. cerevisiae tim10-1 ts strain growth, BacTiter-Glo, 24 h; inhibition, % at 20 µM; 330,000 compounds, 2.2% hits; AID 463190;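 active = inhibition of at least 40%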;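 note: mutant grown at 25 °C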
NALP1 inh: inhibitors of NALP1 inflammasome in yeast. 280,000 compounds, 0.61% hits. S. cerevisiae NALP1/ASC/caspase-1 growth, X-gal OD620, 72 h. inhibition, % at 10 µM; in the data active = inhibition mostly above about 24%, no sharp cut-off; inactive = mostly below about 32%
TIM10 inh: growth inhibitors of TIM10 yeast strain; S. cerevisiae TIM10 strain growth, BacTiter-Glo luminescence, 24 h; inhibition, % at 10 µM; 330,000 compounds, 1.4% hits;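 active = inhibition of 40% or more at the single tested concentration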;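 note: wild-type TIM10 isogenic control strain grown at permissive 25 °C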
NALP3 yeast inh: NALP3 inhibition in yeast; Yeast reconstituted NLRP3/ASC/caspase-1, beta-gal luminescence, 24 h; inhibition, % at 10 µM; 330,000 compounds, 0.39% hits; AID 2825;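 active = inhibition of 50% or more; inactive = inhibition below 50%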
tim10-1 confirm: tim10-1 yeast growth inhibition, confirmed; shares compounds with tim10-1 inh; S. cerevisiae tim10-1 ts strain growth, BacTiter-Glo, 24 h; inhibition, % at 20 µM; 7,400 compounds, 56% hits;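 active = inhibition of yeast growth at or above a set limit in either of two repeat tests at 20 µM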;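 note: tim10-1 mutant grown at permissive 25 °C to find synthetic lethal compounds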
A number is an active result.

How did COc1ccc(N2CCN(C(c3ccccc3OC)c3nnnn3Cc3ccco3)CC2)cc1 (stereo not given) do in these assays?
tim23-1 inh: inactive; tim10-1 inh: 40.4; NALP1 inh: inactive; TIM10 inh: inactive; NALP3 yeast inh: inactive; tim10-1 confirm: inactive

How did CCCCn1c(N)c(N(CCOC)C(=O)C2CCN(S(=O)(=O)c3ccc(Cl)cc3)CC2)c(=O)[nH]c1=O do in these assays?
tim23-1 inh: inactive; tim10-1 inh: inactive; NALP1 inh: inactive; TIM10 inh: inactive; NALP3 yeast inh: inactive

How did O=C1c2cc(O)cc(O)c2C(=O)c2c1cc(O)c([C@@H](CO)CCO)c2O do in these assays?
tim23-1 inh: inactive; tim10-1 inh: inactive; TIM10 inh: inactive; NALP3 yeast inh: inactive

How did O=S(=O)(c1ccc2c(c1)CCCN2)N1CCCC2CCCCC21 (stereo not given) do in these assays?
tim23-1 inh: inactive; tim10-1 inh: 47; NALP1 inh: inactive; TIM10 inh: inactive; NALP3 yeast inh: inactive; tim10-1 confirm: inactive

Results for CN(C)c1ccc(C(=O)c2ccc(O)cc2O)cc1 ?
tim23-1 inh: inactive; tim10-1 inh: 41; NALP1 inh: inactive; TIM10 inh: inactive; NALP3 yeast inh: inactive; tim10-1 confirm: inactive

What do the screens show for `O=S(=O)(c1ccccc1)N1CCN(c2cccc(Cl)c2)CC1`?
tim23-1 inh: inactive; tim10-1 inh: inactive; NALP1 inh: inactive; TIM10 inh: inactive; NALP3 yeast inh: inactive

What do the screens show for `O=C(Nc1cccc(Cl)c1)c1cc(S(=O)(=O)N2CCOCC2)cs1`?
tim23-1 inh: inactive; tim10-1 inh: inactive; NALP1 inh: inactive; TIM10 inh: inactive; NALP3 yeast inh: inactive

What do the screens show for `O=C(NCc1ccccc1)c1cc(-c2cccs2)on1`?
tim23-1 inh: inactive; tim10-1 inh: inactive; NALP1 inh: inactive; TIM10 inh: inactive; NALP3 yeast inh: inactive

How did CCCCN(CC)c1nc(-c2ccncc2)nc2ccccc12 do in these assays?
tim23-1 inh: inactive; tim10-1 inh: 43.1; NALP1 inh: inactive; TIM10 inh: inactive; NALP3 yeast inh: inactive; tim10-1 confirm: inactive

What do the screens show for `C#CCn1c(=NC(=O)c2cc(Cl)sc2Cl)sc2cc(S(N)(=O)=O)ccc21`?
tim23-1 inh: inactive; tim10-1 inh: 47; NALP1 inh: inactive; TIM10 inh: inactive; NALP3 yeast inh: inactive; tim10-1 confirm: 33

Results for Nc1c(C(=O)NCc2ccc(Cl)cc2)sc2nc3c(c(C(F)(F)F)c12)CCC3 ?
tim23-1 inh: inactive; tim10-1 inh: 45.9; NALP1 inh: inactive; TIM10 inh: inactive; NALP3 yeast inh: inactive; tim10-1 confirm: inactive

What do the screens show for `COc1ccc(Cl)cc1NC(=O)CSc1nnc(C2CC2)n1N`?
tim23-1 inh: inactive; tim10-1 inh: inactive; TIM10 inh: inactive; NALP3 yeast inh: inactive

How did O=C(NCCCSc1ccccc1)c1cc(Br)ccc1O do in these assays?
tim23-1 inh: inactive; tim10-1 inh: 46; NALP1 inh: inactive; TIM10 inh: inactive; NALP3 yeast inh: inactive; tim10-1 confirm: inactive

Results for Cc1ccccc1Cn1cc(NC(=O)c2cc(C3CC3)on2)cn1 ?
tim23-1 inh: inactive; tim10-1 inh: inactive; NALP1 inh: inactive; TIM10 inh: inactive; NALP3 yeast inh: inactive

Results for Cc1nn(-c2ccccc2)c(C)c1NC(=O)COC(=O)c1ccccc1 ?
tim23-1 inh: inactive; tim10-1 inh: inactive; TIM10 inh: inactive; NALP3 yeast inh: inactive

Results for C#CCN(C)CC/C=C1\c2ccccc2CSc2ccccc21 ?
tim23-1 inh: inactive; tim10-1 inh: 44.1; NALP1 inh: inactive; TIM10 inh: inactive; NALP3 yeast inh: inactive; tim10-1 confirm: inactive

What do the screens show for `O=C(CCc1ccccc1)C(=O)N1CCCC(C(=O)c2cccc(Cl)c2)C1` (stereo not given)?
tim23-1 inh: inactive; tim10-1 inh: 40; NALP1 inh: inactive; TIM10 inh: inactive; NALP3 yeast inh: inactive; tim10-1 confirm: inactive

Results for CC(=O)c1ccc(N(C(=O)Cn2nnc(-c3ccccc3)n2)C(C(=O)NC2CCCCC2)c2ccccn2)cc1 (stereo not given) ?
tim23-1 inh: inactive; tim10-1 inh: inactive; NALP1 inh: inactive; TIM10 inh: inactive; NALP3 yeast inh: inactive

Results for CCC(=O)Nc1ccc(C(=O)OCc2ccccc2)cc1 ?
tim23-1 inh: inactive; tim10-1 inh: 41; NALP1 inh: inactive; TIM10 inh: inactive; NALP3 yeast inh: inactive; tim10-1 confirm: 36

What do the screens show for `C/C=C(/C(=C/C)c1ccc(O)cc1)c1ccc(O)cc1`?
tim23-1 inh: inactive; tim10-1 inh: 44; NALP1 inh: inactive; TIM10 inh: inactive; NALP3 yeast inh: inactive; tim10-1 confirm: 43

Results for COc1ccc(N2C(=O)CC(N3CCC(O)(c4cccc(C(F)(F)F)c4)CC3)C2=O)cc1 (stereo not given) ?
tim23-1 inh: inactive; tim10-1 inh: 43; NALP1 inh: inactive; TIM10 inh: inactive; NALP3 yeast inh: inactive; tim10-1 confirm: 33

Results for CS(=O)(=O)c1ccc(Cl)c(NC(=O)CSc2nnc(C3CC3)n2C2CC2)c1 ?
tim23-1 inh: inactive; tim10-1 inh: inactive; TIM10 inh: inactive; NALP3 yeast inh: inactive

Results for O=C(CN1CCN(S(=O)(=O)c2ccccc2)CC1)Nc1ccc([N+](=O)[O-])cc1 ?
tim23-1 inh: inactive; tim10-1 inh: 47; NALP1 inh: inactive; TIM10 inh: inactive; NALP3 yeast inh: inactive; tim10-1 confirm: 32

Results for Cc1cccc(-c2cc(C(=O)Nc3cccnc3)c3ccccc3n2)c1 ?
tim23-1 inh: inactive; tim10-1 inh: 40; NALP1 inh: inactive; TIM10 inh: inactive; NALP3 yeast inh: inactive; tim10-1 confirm: inactive

Results for Cc1cccc(NC(=O)C(=O)NCC2CCCN2S(=O)(=O)c2ccccc2)c1 (stereo not given) ?
tim23-1 inh: inactive; tim10-1 inh: inactive; TIM10 inh: inactive; NALP3 yeast inh: inactive

What do the screens show for `COc1ccccc1-c1noc(CCC(=O)Nc2cc(C(F)(F)F)ccc2Cl)n1`?
tim23-1 inh: inactive; tim10-1 inh: 43.1; NALP1 inh: inactive; TIM10 inh: inactive; NALP3 yeast inh: inactive; tim10-1 confirm: inactive

Results for Cc1ccc([N+](=O)[O-])cc1NC(=O)CN(C(=O)c1ccccc1Cl)C1CCCCC1 ?
tim23-1 inh: inactive; tim10-1 inh: 40; NALP1 inh: inactive; TIM10 inh: inactive; NALP3 yeast inh: inactive; tim10-1 confirm: inactive

What do the screens show for `Cn1nnnc1SCC(=O)Nc1ccc(C(=O)N2CCN(Cc3ccccc3F)CC2)cc1`?
tim23-1 inh: inactive; tim10-1 inh: inactive; TIM10 inh: inactive; NALP3 yeast inh: inactive

What do the screens show for `Oc1ccccc1/C=N/Nc1nccnc1Cl`?
tim23-1 inh: inactive; tim10-1 inh: 54.7; NALP1 inh: inactive; TIM10 inh: inactive; NALP3 yeast inh: inactive; tim10-1 confirm: inactive

Results for O=c1c2c(-c3cccs3)csc2ncn1/N=C/c1ccc(OC(F)F)cc1 ?
tim23-1 inh: inactive; tim10-1 inh: 47; NALP1 inh: inactive; TIM10 inh: inactive; NALP3 yeast inh: inactive; tim10-1 confirm: 39
